# Laboratory results reported in PubChem BioAssay AID651871 (Sanford-Burnham Center for Chemical Genomics, 2012).
# Values joined by “and” are separate entries in the source; they are usually repeats but may differ in a detail not shown here. Equal values may be shown once.
# Tested on: HL-1
# Experiment: protection of cardiomyocytes from stress damage, SAR follow-up, cell-based, panel, H9c2 and HL-1, ATP luminescence, set 2 (AID 651871);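 also: cells exposed to stressor for 2 h before ATP readout; reference of the scale not given here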
# Details: H9c2/HL-1 cardiomyocytes, 2-deoxyglucose stress, with 2-deoxyglucose, run 2, at 79 µM (top of the series)
row,Compound,activity (protection/inhibition)
1,COc1ccc2c(c1OC)C(=O)N1c3ccccc3C(=O)N(Cc3cccc(Cl)c3Cl)C21 (stereo not drawn),27.7% and -9.62%
2,COc1ccc2nc(-c3cc(OC)c(OC)c(OC)c3)cc(C(=O)NCC(=O)Nc3ccc(C(C)=O)cc3)c2c1,54.8%
3,CCOC(=O)c1cccc(NC(=O)CNC(=O)c2cc(-c3cc(OC)c(OC)c(OC)c3)nc3ccccc23)c1,75.9%
